High-throughput results as filed in PubChem BioAssay.
An excerpt weighted towards active compounds, which were near 4.6% of everything screened.
Lassa entry inh – qHTS for Inhibitors of binding or entry into cells for Lassa Virus; actives 1.2% (n = 300,000); Potency, µM (top dose mostly 37.9 µM), for inactives: at the highest dose activity change, negative = inhibition, actives largely listed as inhibitors; AID 540256, 2011; Lassa virus pseudotype entry inhibition, cell reporter; calls by dose curve; tested in HEK293 cells; note: nearly all actives have a fitted effect of over 50% in size
MARV entry inh – qHTS for inhibitors of binding or entry into cells for Marburg Virus | Marburg virus pseudotyped entry inhibition, cell reporter | actives 1.8% (n = 300,000) | Potency, µM (titrated, usually from 37.8 µM), without a hit: at the top dose activity change, negative = inhibition, hits mostly inhibitors; calls by dose curve; tested in HEK293 cells
VACV Venus inh – qHTS for Stage-Specific Inhibitors of Vaccinia Orthopoxvirus: Venus Reporter Primary qHTS; Potency, µM (top dose mostly 36.5 µM), inactives show at the top dose activity change, negative = inhibition, most hits filed as inhibitors; Vaccinia virus Venus reporter expression, fluorescence; actives 0.46% (n = 330,000); calls by dose curve; tested in A549 cells; note: nearly all actives have a fitted effect of over 30% in size
HCV inh – qHTS Assay for Inhibitors of Hepatitis C Virus (HCV) | Huh7.5.1 HCVcc-Cre infection, luciferase reporter, 44 h | Potency, µM (doses to about 41.8 µM), inactives show at the highest dose activity change, negative = inhibition, hits mostly inhibitors | actives 3.4% (n = 340,000) | AID 651820, 2012; active = well fitted inhibition curve with a large enough effect; inconclusive = small, poorly fitted or top-dose-only effect, or another doubt; inactive = no such curve, though single readings can be large or run the other way
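A cell-based infection assay in which seeded cells (1,000 per well) receive test compound after 4 h, are inoculated with HCVcc-Cre at approximately 0.5 moi, and are incubated 44 h before luminescence detection.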
VACV mCherry inh – qHTS for Stage-Specific Inhibitors of Vaccinia Orthopoxvirus: mCherry Reporter Primary qHTS | Potency, µM (doses to about 36.5 µM), inactives show top-dose activity change, negative = inhibition, most hits filed as inhibitors | Vaccinia virus mCherry reporter infection, fluorescence | AID 720579, 2013 | actives 0.63% (n = 310,000); calls by dose curve; tested in A549 cells; note: nearly all actives have a fitted effect of over 35% in size
Numbers without * were called inactive; i = inactive; ? = inconclusive; · = no result given; ! = a repeat was not active; [ ] = another dose, or the depositor's remark. % is set by controls: 0 for no effect and ±100 for the full control effect; potency is the fitted concentration of half-maximal effect.

SMILES | Lassa entry inh | MARV entry inh | VACV Venus inh | HCV inh | VACV mCherry inh
Cc1cc(C(=O)CCl)c(C)n1-c1c(C)n(C)n(-c2ccccc2)c1=O | ? | ? | ? | 8.91µM* | ?
CCc1cc2c(nc1CC)CCN(CCC(C)=NO[C@@H](C)c1cn([C@H](CO)Cc3ccccc3)nn1)C2 | · | -27.1%[14.2 µM] | · | · | ·
CC1Sc2ccc(C(=O)Nc3ncccc3O)cc2NC1=O (centres undefined) | ? | 10µM* | -13.0% | -23.4% | -27.0%
Cc1cc(C(=O)N/N=C/c2c(C)[nH]c3ccccc23)n[nH]1 | 0.3% | -10.0%[46.1 µM] | 2.0%[7.34 µM] | 6.0% | -14.3%[7.34 µM]
CCc1nccc2c1nc(-c1nonc1N)n2CC | 25µM* | · | · | · | ·
OC[C@H]1O[C@@H](n2cnc3c(N[C@H]4C[C@H]5CC[C@@H]4C5)ncnc32)[C@H](O)[C@@H]1O | · | · | -11.9% | · | -14.6%
COc1ccc(-c2cc(=O)c3cc(OC)ccc3o2)cc1 | · | · | -4.2% | 3.1% | -1.5%
CCC(C)Sc1ccc(-c2nc3ccc(C)cn3c2NC2CCCCC2)cc1 (centres undefined) | · | · | ? | -16.0% | 8.91µM*
COc1ccc(CNC(=O)CN2CCN(c3cccc(C)c3C)CC2)cc1 | ? | -0.3%[46.1 µM] | -5.5% | 3.16µM* | -2.5%
Cc1nc2ccc(NS(=O)(=O)c3c(C)c(C)cc(C)c3C)cc2s1 | ? | ? | ? | 15.8µM* | ?
CCOc1ccc(-c2cc(-c3nc(-c4ccc(C)cc4)no3)[nH]n2)cc1 | 24.5%[46.1 µM] | · | -9.3% | · | -19.6%
Cc1cc(C)c2c(CN(C)Cc3ccccc3)cc(=O)oc2c1 | 9.96µM* | · | 0.1% | · | 30.8%
CN(C)CC1CCC/C(=C\c2ccc(OC(=O)/C=C/c3ccccc3)cc2)C1=O (centres undefined) | 17.3% | -2.0% | 3.3% | ? | -15.3%
CCCCC(=O)Nc1ccc(C(=O)c2ccccc2)cc1 | 16.9%[46.1 µM] | ? | -21.6% | -13.8% | -19.3%
CC(=O)C1=C(c2ccc(Br)cc2)C(=O)c2ccccc2C1=O | 2.51µM* | 5.17µM* | 5.7% | ? | -15.3%
CCCc1c(C(=O)Nc2ccc(F)cc2F)cnn1-c1ccccc1 | · | 1.4% | · | -16.2% | ·
Cc1ccc2nc(C)cc(N3CCOCC3)c2c1 | -3.6% | 3.4% | -14.0% | 10µM* | ·
O=C(Nc1ccc(Cl)cc1)N1CCC(c2nc(-c3cccs3)no2)CC1 | -2.3% | -5.1% | · | ? | ·
Cc1ccccc1CCNC(=O)c1cc2cc(S(=O)(=O)N3CCCCC3)ccc2n1C | -12.9%[46.1 µM] | · | -24.6% | · | -29.5%
Clc1ccc2ncc(-c3nnnn3-c3ccccc3)c(-c3ccccc3)c2c1 | ? | ? | · | 2.82µM* | ·
CC(=O)O[C@H]1C[C@@H]2OC3C=C(C)CCC3(C)[C@@]1(C)[C@@]21CO1 (some centres undefined) | · | 0.447µM* | · | · | ·
CC(=O)Nc1ccccc1OCC(=O)N(Cc1ccccc1)C(C)C | 3.0% | ? | -25.2% | 15.8µM* | -5.5%
Cc1ccc(C(C)C)cc2c(C)ccc1-2 | · | · | -14.0% | 35.5µM* | i
Oc1cccc(Nc2nc(-c3ccccc3Cl)nc3ccccc23)c1 | -40.2%[46.1 µM] | ? | -20.2% | -18.5% | 10µM*
CCCN(CCC)[C@H]1CCc2c(F)ccc(O)c2C1 | 17.3% | 11.2µM* | · | · | ·
SMILES | Lassa entry inh | MARV entry inh | VACV Venus inh | HCV inh | VACV mCherry inh
c1ccc(-c2csc3ncnc(NCC4COc5ccccc5O4)c23)cc1 (centres undefined) | ? | 2.24µM* | ? | 0.562µM* | ?
COc1ccccc1NC(=O)c1cc(S(=O)(=O)NCCC2=CCCCC2)ccc1F | -5.2%[46.1 µM] | · | -8.1% | · | -11.4%
COc1ccc2oc(=O)cc(-c3cc4cccc(OC)c4o3)c2c1 | 2.3%[46.1 µM] | 16.2%[46.1 µM] | -7.4% | -8.1% | i
CCOc1ccc(NC(=S)NC23CC4CC(CC(C4)C2)C3)cc1 | · | · | · | 16.4% | ·
Cc1ccc2nc(SCC(=O)N3CCOc4ccc(CN5C[C@@H](C)O[C@@H](C)C5)cc4C3)[nH]c2c1 | · | · | -3.4% | · | -13.0%
COC(=O)CC=C[C@H](C)[C@@H](NC(=O)C(F)(F)F)c1ccccc1Br | · | -21.4%[14.2 µM] | · | · | ·
CC(C)(C)c1cc(NCCCn2ccnc2)n2ncc(-c3ccccc3)c2n1 | ? | ? | -26.6% | ? | -15.5%
CCOC(=O)CSC1=NC(=O)/C(=C\c2ccc(OC(C)=O)cc2)S1 | ? | 8.2µM* | · | ? | ·
